Assay [1] in a line: LFS_MB_1R medulloblastoma cell growth inhibition, synergistic combos for chromothripsis tumors, cisplatin or BGB combos (AID 1671452).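 Also: cells exposed for 96 hours before readout.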 The settings on record: LFS_MB_1R medulloblastoma cells, stronger effect = higher value.
A short description of assay [2]: CRL2098 osteosarcoma cell growth inhibition, synergistic combos for chromothripsis tumors, BGB or cisplatin IC20 combos (AID 1671454).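 Also: cells exposed for 96 h before readout; 0% = vehicle DMSO and 100% = killing by high DMSO.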 Conditions: CRL2098 osteosarcoma cells, drug combinations, stronger effect = higher value.
A short description of assay [3]: HD-MB03 medulloblastoma cell growth inhibition, synergistic combos for chromothripsis tumors, BGB or cisplatin IC20 combos (AID 1671455; in the data active = inhibition above about 83%;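 also: 0% = vehicle DMSO and 100% = high DMSO as cytotoxic control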). Conditions: HD-MB03 medulloblastoma cells, stronger effect = higher value.
Assay [4] is described as follows: UWB1.289 ovarian carcinoma cell growth inhibition, synergistic combos for chromothripsis tumors, BGB or cisplatin combos (AID 1671456).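 Also: cells exposed to compound for four days; 0% = vehicle DMSO and 100% = killing by high DMSO.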 Conditions: UWB1.289 ovarian carcinoma cells, stronger effect = higher value.
A short description of assay [5]: LFS_MB_2R medulloblastoma cell growth inhibition, synergistic combos for chromothripsis tumors, cisplatin combos (AID 1671457).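 Also: cells exposed to compound for four days before readout.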 Conditions: LFS_MB_2R medulloblastoma cells, stronger effect = higher value.
A short description of assay [6]: UWB1.289_BRCA1 ovarian cancer growth, cell-based, BGB or cisplatin combinations (AID 1671459). Conditions: UWB1.289 BRCA1 ovarian carcinoma, drug combinations, stronger effect = higher value.
The nature of assay [7]: human astrocyte viability loss, single and combined drugs, cytotoxicity control for chromothriptic childhood tumor combination screen, cell-based, BGB or cisplatin IC20 combos (AID 1671460).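 Also: cells exposed to compounds for 96 hours before viability readout; 0% = vehicle and 100% = killing control.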 Conditions: Human astrocytes, drug combinations, stronger effect = higher value.
Assay [8] in a line: growth inhibition of CRL1545 osteosarcoma cells, cell-based, cisplatin and BGB IC20 combos (AID 1671464).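 Also: cells exposed to compound for 96 hours before readout; 0% = vehicle DMSO and 100% = high DMSO killing control.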 The settings on record: stronger effect = higher value.
Assay [9] is described as follows: circadian clock period modulators, cell-based, LOPAC library, luminescence reporter (AID 2774; call rule not given here;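 also: values are relative to mean of DMSO wells on each plate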). Conditions: circadian reporter cells, at 7 µM, actives lie on both sides.
A short description of assay [10]: hESC survival regulators, cell-based (AID 493140; call rule not given here;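 also: cells exposed to compounds for four days before counting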). The settings on record: human embryonic stem cell survival screen; stronger effect = higher value.
Assay [11] in a line: liver-stage malaria parasite growth inhibition, primary screen, cell-based, HepG2, luciferase luminescence, HepG2 viability (AID 624349; in the data active = parasite load remaining mostly below about 12%, no sharp cut-off; inactive = mostly above about 10%;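 also: 100% = mean of DMSO negative control wells on the same plate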). The settings on record: P. berghei liver stage in HepG2, luciferase luminescence, concentration not given here; parasite load remaining: stronger effect = lower value; viability: measured here: HepG2 viability without parasites.
Assay [12] has as its system Hepatitis C virus NS3 helicase. The assay can be described thus: HCV NS3 helicase inhibitors, primary screen, biochemical, fluorescence polarization, LOPAC1280 library (AID 687035; in the data active = inhibition above about 37%). Conditions: Purified HCV NS3 helicase, Cy5-dT15 ssDNA binding fluorescence polarization; stronger effect = higher value; concentration not given here.
The nature of assay [13]: Cy5 fluorescence quenching or enhancement artefacts, artefact control for HCV NS3 helicase inhibitor project, biochemical, LOPAC1280 (AID 687037; call rule not given here). Conditions: Cy5-DNA-NS3h complex fluorescence interference counterscreen.
A short description of assay [14]: phospholipid biosynthesis inhibitors in animal cells, primary screen, cell-based, LOPAC library, screen 4 (AID 1347384; call rule not given here). The settings on record: phospholipid biosynthesis inhibition screen, at 10 µM.
Assay [15] deals with NAD(+) hydrolase SARM1 (Homo sapiens) (UniProt Q6SZW1). The experiment in a line: SARM1 TIR NADase inhibitors, cell lysate, NAD-Glo luminescence (AID 1508614;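 active = compound whose remaining NAD level is above about 45 nM, limit read from the data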;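 also: higher remaining NAD means stronger inhibition of SARM1 NADase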). The settings on record: SAM-TIR HEK293T lysate NADase, at 1 µM, stronger effect = higher value.
The target of assay [16] is Mitogen-activated protein kinase 7 (Homo sapiens) (UniProt Q13164). The experiment in a line: ERK5 transactivation activators in reporter cells, primary screen, cell-based, HTS (AID 1508626;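 active = luciferase signal above three times the same-plate solvent-only control wells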;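 also: luciferase driven by Gal4-ERK5 fusion binding five Gal4 sites before minimal TATA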). The settings on record: HeLa Gal4-ERK5 transactivation, 18 h, at 5 µM, stronger effect = higher value.
Assay [17] can be described thus: viability rescue of complex I mutant cybrids, primary screen, cell-based, galactose medium, ATP luminescence (AID 1645843;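 active = z-score of at least 1.8 in each of two replicates, scored against plate mean and spread of sample wells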;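 also: positive z means more ATP and so rescue of galactose-driven cybrid death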). Conditions: complex I mutant cybrid cells, 72 h, stronger effect = higher value.
The nature of assay [18]: kinase inhibitors against Plasmodium liver-stage infection, cell-based, known kinase inhibitor set, luminescence, hepatoma host viability (AID 624392; call rule not given here;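 also: infected cells incubated roughly two days before readout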). Conditions: Plasmodium liver stage in hepatoma cells, luciferase luminescence, concentration not given here; liver cell % of control: measured here: host liver cell viability; parasite % of control: stronger effect = lower value.
[19] abbreviates: measured here: combination with BGB IC40, at 0.05 µM.
The mark [20] stands for this setting: measured here: combination with cisplatin, at 0.5 µM.
The mark [21] stands for this setting: measured here: combination with cisplatin, at 5 µM.
[22] abbreviates: measured here: combination with BGB at IC20, at 0.5 µM.
Setting [23] is: measured here: combination with cisplatin at IC20, at 0.5 µM.
Setting [24] is: measured here: combo with BGB at IC20, at 0.5 µM.
The mark [25] stands for this setting: measured here: combo with cisplatin at IC20, at 0.5 µM.
[26] abbreviates: measured here: inhibition with BGB combination, at 0.05 µM.
[27] abbreviates: measured here: inhibition with cisplatin combination, at 0.05 µM.
[28] abbreviates: BGB combination, concentration series, at 5 µM.
[29] abbreviates: cisplatin combination, concentration series, at 5 µM.
Setting [30] is: measured here: combo with BGB IC20, at 0.5 µM.
[31] abbreviates: measured here: combo with cisplatin IC20, at 0.5 µM.
[32] abbreviates: measured here: with BGB IC20 combination, at 0.5 µM.
The mark [33] stands for this setting: measured here: with cisplatin IC20 combination, at 0.5 µM.

The structures appear in SMILES notation. “And” between values parts separate entries of the source, which are not always exact repeats. Equal values may be shown once. The source holds several records for some structures; these can differ, active in one and inactive in another. The source made the active and inactive calls. Rule as the data show it, unless noted: active = inhibition above about 80%; inactive = the rest.

NAD(+) hydrolase SARM1 (Homo sapiens), sequence (Q6SZW1 whole entry, looked up, the tested form may be a part): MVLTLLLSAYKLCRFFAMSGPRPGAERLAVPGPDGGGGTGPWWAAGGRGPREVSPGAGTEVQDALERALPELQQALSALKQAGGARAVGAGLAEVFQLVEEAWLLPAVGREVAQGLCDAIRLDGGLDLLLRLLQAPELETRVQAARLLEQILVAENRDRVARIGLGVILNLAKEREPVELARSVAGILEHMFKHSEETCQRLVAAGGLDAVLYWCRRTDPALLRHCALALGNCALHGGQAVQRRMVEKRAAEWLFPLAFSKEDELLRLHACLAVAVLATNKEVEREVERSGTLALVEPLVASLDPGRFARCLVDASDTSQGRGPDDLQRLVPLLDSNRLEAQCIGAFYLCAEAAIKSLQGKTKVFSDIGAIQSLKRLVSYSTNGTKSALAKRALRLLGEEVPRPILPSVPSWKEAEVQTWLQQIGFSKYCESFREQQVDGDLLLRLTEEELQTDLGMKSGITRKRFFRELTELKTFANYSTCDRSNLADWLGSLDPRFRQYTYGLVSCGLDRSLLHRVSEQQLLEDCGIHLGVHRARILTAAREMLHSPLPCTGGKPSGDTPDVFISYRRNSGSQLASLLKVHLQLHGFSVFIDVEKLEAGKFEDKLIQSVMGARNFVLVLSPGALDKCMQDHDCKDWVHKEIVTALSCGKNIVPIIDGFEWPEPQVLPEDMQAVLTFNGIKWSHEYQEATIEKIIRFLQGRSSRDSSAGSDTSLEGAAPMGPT
Mitogen-activated protein kinase 7 (Homo sapiens), sequence (Q13164 whole entry, looked up, the tested form may be a part): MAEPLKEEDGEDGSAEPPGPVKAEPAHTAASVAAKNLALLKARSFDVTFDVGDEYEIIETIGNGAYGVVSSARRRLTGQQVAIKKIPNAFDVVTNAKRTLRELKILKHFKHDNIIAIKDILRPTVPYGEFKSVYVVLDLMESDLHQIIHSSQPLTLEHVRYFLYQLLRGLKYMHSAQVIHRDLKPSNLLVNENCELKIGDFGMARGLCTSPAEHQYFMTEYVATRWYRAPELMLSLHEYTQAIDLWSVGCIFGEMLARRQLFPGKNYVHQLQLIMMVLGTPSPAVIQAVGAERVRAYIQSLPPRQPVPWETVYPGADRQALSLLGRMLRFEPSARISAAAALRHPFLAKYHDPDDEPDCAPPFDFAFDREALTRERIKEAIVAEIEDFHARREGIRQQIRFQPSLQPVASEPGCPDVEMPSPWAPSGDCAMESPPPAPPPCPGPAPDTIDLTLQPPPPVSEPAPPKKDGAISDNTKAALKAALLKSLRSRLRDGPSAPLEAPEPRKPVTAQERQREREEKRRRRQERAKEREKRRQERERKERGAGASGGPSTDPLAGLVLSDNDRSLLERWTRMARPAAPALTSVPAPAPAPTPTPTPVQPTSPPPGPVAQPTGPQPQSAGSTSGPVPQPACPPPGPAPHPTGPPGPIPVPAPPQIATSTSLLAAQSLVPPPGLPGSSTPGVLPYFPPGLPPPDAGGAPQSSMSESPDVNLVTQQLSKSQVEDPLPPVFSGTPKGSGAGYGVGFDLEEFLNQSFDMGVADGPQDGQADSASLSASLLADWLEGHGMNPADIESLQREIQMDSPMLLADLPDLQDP

Take `O=C(/C=C/c1cccc(S(=O)(=O)Nc2ccccc2)c1)NO`: the inhibition in [1] (at 0.5 µM) was 31.6% (inactive); in assay [1] (setting [19]) it was -40%; in assay [1] (setting [20]), 39.8%; in [1] (setting [21]) it was 99.9%; in assay [2] (at 0.5 µM), -17% (inactive); in assay [2] (setting [22]) it was -63.8%. Further, the inhibition in [2] (setting [23]) is 6.33%; in assay [3] (at 0.5 µM), 86.6% (active); in assay [3] (setting [24]), 88.4%; in assay [3] (setting [25]) it was 99%; in [4] (at 0.5 µM), 41% (inactive); in assay [4] (setting [26]), -3.28%. For the same compound, the inhibition in [4] (setting [27]) was 9.18%; in assay [5] (at 0.5 µM), 37.4% (inactive); in assay [5] (setting [20]), 58.7%; in [5] (setting [21]), 105%; in assay [6] (setting [28]), 99.6%; in assay [6] (at 0.5 µM), 41.8% (inactive). The inhibition in assay [6] (setting [29]) was 120%; in assay [7] (at 0.5 µM), 31.9% (inactive); in assay [7] (setting [30]), 38.1%; in assay [7] (setting [31]), 9.25%; in [8] (at 0.5 µM), 90.5% (active); in [8] (setting [32]) it was 88.7%. In addition, the inhibition in assay [8] (setting [33]) is 91.2%; in [8] (single agent, at 0.05 µM), -2.13%; in assay [8] (single agent, at 5 µM) it was 85.5%.

As to `CC(=O)O[C@H]1C[C@@H]2CC[C@@H]3[C@H](CC[C@@]4(C)[C@H]3C[C@H]([N+]3(C)CCCCC3)[C@@H]4OC(C)=O)[C@@]2(C)C[C@@H]1[N+]1(C)CCCCC1`, the period change in assay [9] is -0.015 h (inactive). In assay [10], the survival was 6.75 (inactive). For the same compound, in assay [11], the parasite load remaining is 119% (inactive) and 39.7% (inactive); the viability was 75.7% and 111%. The inhibition in [12] is 1% (inactive). For the same compound, the fluorescence ratio (interference) in [13] is 1 (inactive). Also, the compound was called inactive in [14]. In assay [15], the remaining NAD was 10 nM (inactive). Further, the luciferase signal in assay [16] was 40 AU (inactive). The z-score in assay [17] was 0.28 (inactive) and 0.73 (inactive).

For `C#Cc1cccc(Nc2ncnc3cc(OC)c(OCCCCCCC(=O)NO)cc23)c1`, the inhibition was 72.7% (inactive) and 57.9% (inactive) in assay [1] (at 0.5 µM); -16.6% and -26.1% in assay [1] (setting [19]); 88.8% and 73.7% in [1] (setting [20]); 101% and 99% in assay [1] (setting [21]); -70.6% (inactive) and -57.7% (inactive) in assay [2] (at 0.5 µM); -40.2% and -108% in assay [2] (setting [22]). Moreover, the inhibition in assay [2] (setting [23]) is -130% and -17.7%; in assay [3] (at 0.5 µM), 45.5% (inactive) and 17.9% (inactive); in [3] (setting [24]), 34.3% and 16.8%; in assay [3] (setting [25]) it was 84.2% and 39.1%; in [4] (at 0.5 µM) it was 58.9% (inactive) and 21.7% (inactive); in assay [4] (setting [26]) it was -23% and -18.1%. The inhibition in assay [4] (setting [27]) is 7.84% and -0.343%; in [5] (at 0.5 µM) it was 80.6% (active) and 5.75% (inactive); in [5] (setting [20]), 96% and 17.9%; in assay [5] (setting [21]) it was 99.8% and 105%; in assay [6] (setting [28]), 108% and 106%; in [6] (at 0.5 µM) it was 64.7% (inactive) and 19.7% (inactive). Moreover, the inhibition is 128% and 122% in assay [6] (setting [29]); 63.5% (inactive) and 39.1% (inactive) in [7] (at 0.5 µM); 58% and 34.9% in assay [7] (setting [30]); 64.7% and 42.3% in assay [7] (setting [31]); 34.3% (inactive) and 15.2% (inactive) in [8] (at 0.5 µM); 17.9% and 26.4% in assay [8] (setting [32]). Besides, the inhibition in assay [8] (setting [33]) was 41.6% and 7.54%; in assay [8] (single agent, at 0.05 µM) it was -39.2% and -32.8%; in assay [8] (single agent, at 5 µM) it was 97.8% and 92.8%.

On to `O=C1c2ccccc2-[n+]2ccc3c([nH]c4ccccc43)c21`, for which, in assay [11], the parasite load remaining was 1.89% (inactive) and the viability was determined as 32.8%.

As to `COc1ccccc1N1CCN(CCN(C(=O)C2CCCCC2)c2ccccn2)CC1`, the period change in assay [9] is -0.085 h (inactive). The inhibition in assay [12] was -3% (inactive). Besides, the fluorescence ratio (interference) in assay [13] is 1 (inactive). Further, the compound was called inactive in assay [14]. For the same compound, in assay [17], the z-score is -1.04 (inactive).

Consider `CO[C@H]1/C=C/O[C@@]2(C)Oc3c(C)c(O)c4c(O)c(c(/C=N/N5CCN(C)CC5)c(O)c4c3C2=O)NC(=O)/C(C)=C\C=C\[C@H](C)[C@H](O)[C@@H](C)[C@@H](O)[C@@H](C)[C@H](OC(C)=O)[C@@H]1C`, for which the survival in assay [10] was 9.5 (inactive). Moreover, in assay [11], the parasite load remaining was 95.1% (inactive) and 71.6% (inactive) and 41.3% (inactive); the viability was 99.1% and 71.9% and 96.5%. Also, in [15], the remaining NAD is 10 nM (inactive). For the same compound, the luciferase signal in assay [16] was 44 AU (inactive). Besides, the z-score in assay [17] is 1.12 (inactive).

In the case of `Clc1ccc2c(N3CCN(CCCN4CCN(c5ccnc6cc(Cl)ccc56)CC4)CC3)ccnc2c1`, the z-score in assay [17] is -0.6 (inactive).

Turning to `Cc1nc(N)ncc1-c1nc(N2CCOCC2)c2sc(C(C)(C)O)cc2n1`, in assay [18], the liver cell % of control was 78.4% and 78.6% and 93.7%; the parasite % of control was 406% (inactive) and 544% (inactive) and 660% (inactive).

With `C[Se]CCC(N)C(=O)O` (stereo not drawn), the remaining NAD in assay [15] was 10 nM (inactive).

In the case of `COc1nccc(-c2c(-c3ccc(F)cc3)ncn2C2CCNCC2)n1`, in assay [18], the liver cell % of control is 89.2% and 92.3% and 100%; the parasite % of control is 45.1% (inactive) and 35% (inactive) and 41.5% (inactive).
